Data on 17 molecules can be found in PubChem BioAssay (EPA / NIEHS).

Where a structure was tested more than once in an assay, its records may differ in their call. Active and inactive are the calls of the source. The calls were made as follows: active = hit-call score of the fitted dose curve at least 0.9, where 1 is the maximum; inactive = score below 0.9.

A short description of this experiment: CCTE_Shafer_MEA_acute_interburst_interval_mean: CCTE's Neural Acute Assay for Mean Interburst Interval, Shafer Lab (AID 2284016).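 Also: percent change of mean interburst interval versus each well's own pre-dose baseline.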 The protocol:
CCTE_Shafer_MEA_acute assay is conducted using Axion Biosystems 48 well microelectrode array (MEA) plates and Maestro recording system. Each well of the MEA plate contains a grid of 16 microelectrodes embedded in the culture surface. Electrically active cells, such as neurons, can be cultured over the electrodes, and electrical activity in these cells can be recorded extracellularly. The spontaneous firing of neurons is captured from each electrode on a microsecond timescale providing both temporally and spatially precise data. […] The CCTE_Shafer_MEA_acute assay uses primary cultures of rat cortical neurons. As these cultures mature over time, neural networks develop functional activity and form cohesive networks in which electrical activity can be highly coordinated. Baseline 40-minute recordings are made on days post-plating 13 or 15, followed by a secondary 40-minute recording after chemical exposure.CCTE_Shafer_MEA_acute_interburst_interval_mean is a component of the CCTE_Shafer_MEA_acute assay. It measures the average time between the start of consecutive single-electrode bursts (temporally-clustered groups of action potential firing) during a recording in a microelectrode array (MEA) using Axion Biosystems Maestro 768 channel amplifier with the AxIS adaptive spike detector. The recordings before and after chemical treatment are used to calculate a percent change in the mean inter-burst interval in each well.Data from the assay component CCTE_Shafer_MEA_acute_interburst_interval_mean was analyzed into 1 assay endpoint. This assay endpoint, CCTE_Shafer_MEA_acute_interburst_interval_mean, was analyzed in the negative analysis fitting direction relative to DMSO as the negative control and baseline of activity. Using a type of functional reporter, gain or loss-of-signal activity can be used to understand electrical activity.
Spontaneous activity in the cortical cultures was recorded using an Axion Biosystems Maestro 768 channel amplifier and Axion Integrated Studios (AxIS) v1.8 (or later) software. The amplifier recorded from all channels simultaneously (gain = 1200 x; sampling rate = 12.5 kHz/channel): raw signals were filtered with a Butterworth band-pass filter (300-5000 Hz), which filters out slower local field potentials leaving only fast potentials, i.e., "spikes", arising from extracellular currents associated with action potentials (Pine 2006; Wheeler and Nam 2011). On-line spike detection of filtered signals was conducted with the AxIS adaptive spike detector, using a threshold of 8x the root mean squared (rms) noise on each channel. Any electrodes with rms noise levels greater than 5 uV were grounded (e.g., no data were recorded). Once grounded, an electrode was grounded for the duration of the experiment. All recordings were conducted at 37 C. Wells were deemed usable if on the day of the exposure >/= 10 electrodes were active (defined as >/= 5 spikes/min). On DIV 13 or 15, a minimum of three wells from one cortical culture preparation were treated with each compound (0.03-40 uM). Prior to recording baseline activity, each mwMEA plate was placed in the Maestro at 37 C and allowed to sit for 20 min while firing rates stabilized. Baseline activity (40 min) was recorded before the addition of each compound. An additional 40 min of spontaneous activity was recorded in the presence of each compound. Changes in network parameters relative to baseline were assessed following compound treatment.
As usually defined, the AC50 is the midpoint of the concentration-response curve, whichever way the signal moves. For the molecule `CC[C@H]1CC[C@H](NCc2cc3c(cc2OC)[C@H]2C[C@H]2C(=O)N3C)[C@H](c2ccccc2)N1`, the AC50 was 7.83 µM (active).

For `O=P(OC(CCl)CCl)(OC(CCl)CCl)OC(CCl)CCl`, the outcome was inactive and the AC50 was 24 µM (active).

`O=C(O)c1cc(N=Nc2ccc(S(=O)(=O)Nc3ccccn3)cc2)ccc1O`: the outcome was inactive.

Take `CCCN(C1CCN(C(=O)C2CCNCC2)CC1)[C@@H]1CCc2ccc(OC)cc2C1`: the molecule was called inactive.

On to `Cn1cnc([N+](=O)[O-])c1Sc1ncnc2nc[nH]c12`, for which the molecule was called inactive.

For the molecule `CCOC(=O)c1ccc(C2CCC(NC[C@H](O)COc3ccc(O)c(NS(C)(=O)=O)c3)CC2)cc1` (stereo partly drawn), the molecule was called inactive.

For the molecule `CC[C@H]1OC(=O)[C@H](C)[C@@H](O[C@H]2C[C@@](C)(OC)[C@@H](O)[C@H](C)O2)[C@H](C)[C@@H](O[C@@H]2O[C@H](C)C[C@H](N(C)C)[C@H]2O)[C@](C)(O)C[C@@H](C)C(=O)[C@H](C)[C@@H](O)[C@]1(C)O`, the molecule was classed as inactive.

With `CC(C)=CCCC(C)=CC=O`, the molecule was called inactive.

Consider `O=C(O)CCN(C1(C(=O)NO)CCCC1)S(=O)(=O)c1ccc(Oc2ccc(F)cc2)cc1`, for which the molecule was classed as inactive.

As for `CCC(C)(C)C(=O)O[C@H]1C[C@@H](C)C=C2C=C[C@H](C)[C@H](CC[C@@H]3C[C@@H](O)CC(=O)O3)[C@H]21`, the result was inactive.

As for `CCCCCCc1ccc(O)cc1O`, the half-maximal activity concentration (AC50) was 30.1 µM (active).

As to `On1ccccc1=S`, the outcome was inactive.

With `Cn1c(=O)c2c(ncn2C)n(C)c1=O`, the molecule was called inactive.

On to `COc1ccc2sc(C(=O)Nc3nnn[nH]3)c(OC(C)C)c2c1`, for which the result was inactive.

With `CCCCC(CC)COC(=O)CCCCCCCCC(=O)OCC(CC)CCCC` (stereo not drawn), the molecule was classed as inactive.

Regarding `Cc1[nH]cnc1C[C@H]1CCc2c(C)c3ccccc3n2C1=O`, the outcome was inactive.

Regarding `COc1cccc(-c2ccc(/C=C\CN3CCCCCC3)cc2Cl)c1`, the outcome was inactive.
